# Screening data: PubChem, National Center for Advancing Translational Sciences (NCATS)
# Most compounds without a hit are left out; they make up all but 12% or so of the library.
# BAZ2B block: qHTS Assay for Inhibitors of BAZ2B; Bromodomain adjacent to zinc finger domain protein 2B (Homo sapiens), Q9UIF8; AlphaScreen BAZ2B-H3K14Ac peptide displacement; Potency, µM (top dose mostly 114 µM), most hits filed as inhibitors; hit rate 4.4% among 360,000; also: nearly all actives have a fitted effect of over 60% in size
#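 AlphaScreen displacement of biotin-H3(5-23)K14Ac peptide (50 nM final) from BAZ2B (50 nM final) in PBS pH 7.4, 0.01% Tween-20; complex preformed 30 min RT, then compounds (top 110 uM) 30 min RT, beads 20 min dark.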
# HP1b binding inh: HTS for Inhibitors of HP1-beta Chromodomain Interactions with Methylated Histone Tails; Chromobox protein homolog 1 (Homo sapiens), P83916; AID 540317, 2011; hit rate 0.56% among 390,000; AlphaScreen HP1-beta / biotin-H3K9me3 peptide binding; Potency, µM (series often up to 114 µM), usual class: inhibitors; also: nearly all actives have a fitted effect of over 70% in size
#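 AlphaScreen: HP1-beta (50 nM) preformed 30 min with biotin-H3(1-18)K9me3 peptide (50 nM) in PBS pH 7.4, 0.01% Tween-20. Compound added for 30 min at RT, then streptavidin donor/nickel chelate acceptor beads (10 ug/mL) for 30 min.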
# PLK1 PBD block: qHTS for Inhibitors of PLK1-PDB (polo-like kinase 1 - polo-box domain): Primary Screen; Plk1 PBD binding of FITC phosphopeptide, fluorescence polarization; Potency, µM, hits mostly inhibitors; hit rate 2.8% among 360,000; AID 720504, 2013; also: series mostly up to about 57 µM; nearly all actives have a fitted effect of over 65% in size
# G9a inh: qHTS Assay for Inhibitors of Histone Lysine Methyltransferase G9a; AID 504332, 2011; G9a H3K9 monomethylation, AlphaScreen, 2 h; Potency, µM (titrated, usually from 102 µM), usual class: inhibitors; hit rate 8.8% among 350,000; also: nearly all actives have a fitted effect of over 75% in size
#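 Compounds were preincubated with 20 nM G9a for 15 min, after which biotinylated H3K9 peptide (500 nM) and SAM (20 uM) started a 2 h room-temperature reaction. Monomethylated product was quantified by antibody-based AlphaScreen chemiluminescence.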
# JMJD2A Tudor inh: qHTS Assay for Inhibitors of JMJD2A-Tudor Domain | Lysine-specific demethylase 4A (Homo sapiens), O75164 | AlphaScreen JMJD2A-Tudor / H3K4me3 peptide binding | Potency, µM (titrated, usually from 114 µM), usual class: inhibitors | hit rate 4.4% among 390,000 | AID 504339, 2011; also: nearly all actives have a fitted effect of over 50% in size
# PI5P4Ka inh: qHTS for Inhibitors of phosphatidylinositol 5-phosphate 4-kinase (PI5P4K) | PI5P4Kalpha enzyme, ADP-Glo luminescence, 60 min; stronger effect = lower value | max response, % | hit rate 1.2% among 330,000; active = max response of -50% or lower; inconclusive = between -30% and -50%; inactive = -30% or higher; also: value at the top dose of about 77 µM
#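 Luminescence from ADP-Glo served as readout of PI5P4Kalpha activity in a qHTS format. Reaction: enzyme, substrate, compound, ATP at 5 microM final, 60 min at RT.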
# Numbers stand for hits; 0 = inactive; ? = inconclusive; - = no result given; [ ] = remark or other dose. Unless noted, calls follow the shape of the dose curve; as a rule, active = well fitted curve in the direction sought with a large enough effect; inconclusive = small, poorly fitted or top-dose-only effect, or another doubt; inactive = no such curve, though single readings can be large; an effect the other way counts as inactive or inconclusive.
SMILES,BAZ2B block,HP1b binding inh,PLK1 PBD block,G9a inh,JMJD2A Tudor inh,PI5P4Ka inh
O=C(/C=C/c1ccc(-c2ccccc2[N+](=O)[O-])o1)c1ccco1,40µM,40µM,0,14µM,18µM,0
O=c1nc2c(O)cccn2c2c1c(=O)[nH]c1ccccc12,?,0,24µM,45µM,22µM,-58
CCOC(=O)C1=C(O)/C(=C/c2cc(OC)c(O)c(OC)c2)SC1=Nc1ccc(OC)cc1,0,0,0,8.91µM,0,0
CC(=O)c1c(C)[nH]c(C(=O)OCC(=O)Nc2ccc(Cl)c(S(=O)(=O)N(C)C)c2)c1C,71µM,0,0,-,0,0
COc1ccc(-c2cc(C(=O)N3CCCCCC3)c3ccccc3n2)c(OC)c1,0,0,?,40µM,0,?
C(=N\c1nccs1)/Nc1nccs1,79.4µM,0,0,28.2µM,35.5µM,0
Cc1nc2cnc(OCc3ccccc3)nc2n(CCc2ccccc2)c1=O,-,-,-,0[0.501 µM],-,-
Oc1ccc(N2CCN(c3ncnc4sc(-c5ccccc5)cc34)CC2)cc1,40µM,?,0,3.2µM,16µM,0
O=C1C(Cl)=C(Nc2ccccc2O)C(=O)N1c1ccccc1,?,?,8.4µM,7.9µM,35µM,-
Cc1ccc(C(=O)N2CCN(c3cnn(C)c(=O)c3Cl)CC2)cc1,0,0,0,0,0,0
CC(C)n1c(SCC(=O)N2CCCCC2)nc2c1c(=O)n(C)c(=O)n2C,0,0,0,0,0,0
Cc1ccc(-c2nnc(SCC(=O)N3CCCC3)o2)cc1C,0,0,0,50µM,?,0
c1cnc2ccc(-n3ccnc3)cc2c1,-,-,0,-,-,0
CC(=C\c1ccco1)/C=C(\C#N)C(=O)NCCc1c[nH]c2ccccc12,?,0,0,12.6µM,?,?
Cc1ccc(C(=O)OCC(=O)Nc2ccccc2Cl)c(O)c1,0,0,9.5µM,-,0[11.4 µM],0
CC(Sc1ccc2nnc(-c3ccc(F)cc3)n2n1)C(=O)O (stereo not drawn),0,0,27µM,3.5µM,?,?
COc1ccc(C(N)CCc2ccc(C)o2)cc1 (stereo not drawn),?,0,0,79µM,?,0
CCN1CCN(c2nc(Nc3ccc(C)c(C)c3)nc(N)c2[N+](=O)[O-])CC1,?,?,0,10µM,?,0
Cc1cccc(C)c1-n1nnnc1SCC(=O)N1CCNC1=O,0,0,0,44.7µM,0,0
CCc1cccc(C)c1NC(=O)CCS(=O)(=O)c1ccc2c(c1)oc(=O)n2C,0,?,-,10µM,79µM,-
CCN(CC)c1ccc(NC(=O)CN2C(=O)CSc3ncccc32)c(C)c1,0,0,?,79.4µM,0,0
Cc1ccc(Sc2cnccc2C#N)cc1,0,0,0,0,0,0
Cc1cc(F)ccc1NC(=O)CCSc1nc(-c2ccco2)cc(C(F)(F)F)n1,0,0,-,0,0,-
O=C(CC1N=C2c3ccccc3N=C(SCc3cccc(Cl)c3)N2C1=O)NCCc1ccccc1 (stereo not drawn),0,0,-,0,0,-
Cc1ccc2onc(CNC(=O)N(C)Cc3ccccc3)c2c1,0,0,-,0,0,-
SMILES,BAZ2B block,HP1b binding inh,PLK1 PBD block,G9a inh,JMJD2A Tudor inh,PI5P4Ka inh
O=c1ccn([C@@H]2O[C@H](CNCc3cccn3-c3ccncc3)[C@@H](O)[C@H]2O)c(=O)[nH]1,-,-,0,-,-,0
CN(C(=O)COC(=O)c1ccc(Cl)c(N)c1)c1ccccc1,0,0,0,0,0,0
COc1ccc(CCC(=O)NNC(=O)c2ccccn2)cc1OC,0,0,0,0,0,0
OCl,-,-,-,0,-,-
CC(=O)Oc1cccc(N2C(=O)C3C4C=CC(C4=C(C)C)C3C2=O)c1 (stereo not drawn),0,?,17µM,0[2.33 µM],?,0
COc1ccc(N2C(=O)CN=C2Nc2nc(C)cc(C)n2)cc1OC,?,0,0,0,79µM,-
CC(=O)N(c1ccc2oc(=O)sc2c1)S(=O)(=O)c1ccc(C(=O)O)cc1,0,0,?,18µM,0,?
CC(=O)N1CCc2c(sc3c2c(=O)n(-c2ccccc2)c(=O)n3Cc2cccc(C(F)(F)F)c2)C1,0,0,-,0,0,-
Cn1c(CSCc2ccc(Cl)cc2)n[nH]c1=S,0,0,0,10µM,?,0
CC1=C(C(=O)N2CCOCC2)CC(CC(=O)NCCCN(C)C)C(=O)N1CCCN1CCCC1=O (stereo not drawn),-,-,0,-,-,0
O=C(Nc1cccnc1Cl)c1cccc(F)c1,0,-,-,-,-,-
O=C(NCCOc1ccccc1)c1cc([N+](=O)[O-])ccc1N1CCOCC1,0,0,0,0[12.7 µM],0,0
CCc1ccc(NC(=O)NCCc2c(C)nn(C)c2C)cc1,0,0,-,0,0,-
O=C(NCc1ccco1)Nc1ccccc1Cl,0,0,0,0[12.7 µM],0,0
CCC(CC)c1nnc(NC(=O)COc2ccc3c(c2)OCO3)s1,?,?,13.4µM,8.91µM,?,0
Cc1cccc(OC(=O)c2cc(-c3ccc(Cl)cc3)on2)c1C,0,0,-,0,0,-
Cc1ccc(S(=O)(=O)N2CCN(C(=O)c3ccnn3C)CC2)cc1C,0,0,0,-,0,0
CCOC(=O)c1sc2cccc(F)c2c1S(=O)(=O)N1CCN(c2cccc(Cl)c2)CC1,?,0,-,8.9µM,0,-
COc1ccc(S(=O)(=O)NC(=O)C2(C)CCN2C(=O)Cc2cc(F)ccc2F)cc1 (stereo not drawn),-,-,0,-,-,0
Cc1ccc(NC(=O)CCC(=O)c2cccs2)cc1,0,0,0,0[12.7 µM],0,0
COc1ccc(N2CCN(CC(=O)c3c(C)n(C)c4ccc(OC)cc34)CC2)cc1,0,0,0,0[12.7 µM],0,0
CCN(CC)S(=O)(=O)c1ccc(N2CCCC2)c(NS(=O)(=O)c2ccccc2)c1,0,0,0,0,0,0
O=C(NC(=S)Nc1ccc2nc[nH]c2c1)c1ccccc1,0,0,0,50µM,0,0
CCOc1ccccc1NC(=O)c1cc(=O)c2ccccc2o1,0,0,0,0,0,0
COc1ccc(CNC(=O)CS(=O)(=O)c2cccc3nsnc23)cc1,0,0,-,0,0,-
O=C(NCC1CCCO1)NC1(C(F)(F)F)Oc2ccccc2O1 (stereo not drawn),0,0,0,?,0,0
